Source: PubChem BioAssay (NCI)
Compounds without any hit were thinned out: in the full panel of roughly 83,000, 20% have a hit.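 Values shown are percent growth following 48 h exposure of cells in 96-well plates to a single concentration of compound; below 10 was considered active.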 Active and inactive are the calls of the source.

test system: HL-60(TB) leukemia; assay: NCI-60 one-dose screen, 48 h (100 = growth as untreated, 0 = no growth, -100 = all killed); conditions: 10 µM unless noted

| Structure (SMILES) | growth |
| --- | --- |
| COc1cc(/C=C2\CCCC3=C2NC(N)=NC3c2cc(OC)c(OC)c(OC)c2)cc(OC)c1OC (centres undefined) | -7.5% (active) |
| CCN(CC)CCN1C(=O)c2cccc3c(-c4ccc5c(c4)ncn5C4CCCCC4)ccc(c23)C1=O | -15.2% (active) |
| O=c1[nH]cc(Nc2cc(Cl)c3nonc3c2[N+](=O)[O-])c(=O)[nH]1 | 75.8% (inactive) |
| Cc1cc(-c2ccccc2)cc(C)n1 | 104% (inactive) |
| COc1cc2c(cc1OC)-c1cc(OC)c(OC)cc1C(CN(C)C)C2 (centres undefined) | 69.8% [100 µM] (inactive) |
| CC(C)(C)c1ccc(S(=O)(=O)N[C@H]2CC[C@H]3[C@@H]4CCc5cc(O)c([N+](=O)[O-])cc5[C@H]4CC[C@]23C)cc1 | 60.7% (inactive) |
| Cc1ccc(-c2nc(/C=C3/C(=O)Nc4ccc(F)cc43)c3ccccn23)cc1 | 110% (inactive) |
| CC(=O)N1CCN(CCNC(=O)n2cc(-c3ccncc3)c(-c3cc(O)cc(Cl)c3)n2)CC1 | 59.9% (inactive) |
| COC(=O)c1cc(Cl)cc([N+](=O)[O-])c1O | 18.8% (inactive) |
| c1ccc2cc(C[n+]3ccn(CCCCCCn4cc[n+](Cc5ccc6ccccc6c5)c4)c3)ccc2c1 | 87.9% (inactive) |
| COc1cc(OC)c(/C=C/S(=O)(=O)Cc2ccc(OC)c(NCC(=O)O)c2)c(OC)c1 | -32% (active) |
| COc1cc(Cl)cc(-c2nn(C(=O)NS(=O)(=O)c3ccccc3)cc2-c2ccncc2)c1 | 94.3% (inactive) |
| O=c1cc(C(F)(F)F)[nH]c(=S)[nH]1 | 94.1% (inactive) |
| COc1cccc(-c2ccc3c(c2)C2CCN(Cc4ccccc4)C3C2)c1 (centres undefined) | 46.2% (inactive) |
